Screens deposited in PubChem by several laboratories.
Sa ugtP lethal – compounds lethal to S. aureus RN4220 ugtP deletion mutant. OD600 growth, 16 h. growth inhibition, % (test concentration not listed). actives 0.54% (n = 330,000). AID 1259309; in the data active = growth inhibition above about 68%
Sa RN4220 lethal – kills Staphylococcus aureus RN4220 | S. aureus RN4220 growth, OD600, 16 h | inhibition, % (no concentration beside the values) | actives 0.33% (n = 330,000); in the data active = inhibition above about 85%
MazF activator – activators of E. coli MazEF toxin-antitoxin RNase. P0AE70. actives 0.32% (n = 350,000). FAM/BHQ RNA-DNA oligo cleavage fluorescence, 5 h. activation, % at 20 µM. AID 504720; in the data active = activation above about 50%
Target sequence (P0AE70 whole entry, looked up): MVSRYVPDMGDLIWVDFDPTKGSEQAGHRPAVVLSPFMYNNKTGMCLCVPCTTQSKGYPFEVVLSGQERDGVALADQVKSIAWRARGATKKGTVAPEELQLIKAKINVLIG
BJeLR lethal – BJeLR cell viability loss; BJeLR (HRASV12) viability, CellTiter-Glo ATP luminescence, 48 h; inhibition, % (concentration not given with the values); actives 0.17% (n = 300,000); in the data active = inhibition above about 50%
PriA SSB inh – inhibitors of Klebsiella pneumoniae PriA binding to SSB C-terminal tail; actives 0.6% (n = 430,000); AlphaScreen SSBct-PriA binding, biotinylated peptide; AID 1272365; inhibition, % at 33 µM; in the data active = inhibition mostly above about 37%, no sharp cut-off; inactive = mostly below about 20%
A number is an active result; . = inactive; / = no result given; + = active, no number; ! = not confirmed by another sample. Hits are enriched below; roughly 1.2% of the tested compounds scored in any of these assays.

SMILES	Sa ugtP lethal	Sa RN4220 lethal	MazF activator	BJeLR lethal	PriA SSB inh
Cc1cc(=O)n(-c2ccc(O)cc2)[nH]1	82	.	.	.	.
O=C(Nc1ccccc1)Nc1ccc(-n2ccc(C(F)(F)F)n2)cc1	.	.	.	.	.
Oc1ccc(-c2cc(-c3ccc(O)cc3)nc(-c3ccccc3)n2)cc1	99.9	97.3	59.3	.	.
CC(C)(C)c1ccc(C(=O)OC/C(O)=C(\C#N)c2nc3ccccc3s2)cc1	85	.	.	.	.
Oc1ccccc1-c1nc(NCc2ccco2)c2ccccc2n1	.	.	120	.	.
CCOc1ccc(S(=O)(=O)NN)cc1	.	.	50.3	.	.
Cc1ccc2c(c1)=N/C(=N\c1[nH]c(O)c3ccccc13)N=2	/	/	58	/	/
O=C(NNC(=O)c1ccc([N+](=O)[O-])o1)c1ccccc1	99	.	.	.	.
Fc1ccc(/C=N/NC2=Nc3cccc4cccc2c34)cc1	/	/	110	.	/
CC(=O)c1ccc2c(c1)C1C(Cl)C(Sc3ccccc3[N+](=O)[O-])CC1C(C(=O)O)N2 (stereo unspecified)	.	.	.	/	46
CCOC(=O)N1CCC(c2cc(=O)n3[nH]c(C)c(-c4ccc(F)cc4)c3n2)CC1	.	.	.	.	55
COc1ccccc1NS(=O)(=O)c1cccc(C(=O)N/N=C/c2ccc(C)o2)c1	/	/	.	.	/
CCc1cccc(C)c1NC(=O)CCNC(=O)c1cccc(C)c1	.	.	.	.	.
O=C(c1ccc(N2CCCCC2)c([N+](=O)[O-])c1)N(Cc1ccccc1)c1ccccn1	.	.	.	.	52
O=C(CN(c1ccc(F)cc1)S(=O)(=O)c1ccc2c(c1)OCCO2)NCc1cccnc1	.	.	.	.	52
Cc1nc(N)sc1C(=O)NN=Cc1cccnc1	.	.	/	/	.
Cc1cc(C(=O)NCCn2ccnc2-c2ncccn2)no1	/	/	/	/	.
CCOC(=O)c1cc2c(ccn2C)n1Cc1cc(C)ccc1C	.	.	.	.	40.9
O=S(=O)(c1ccccc1F)N1CCN(C(=S)NCc2ccccc2)CC1	.	.	.	.	.
O=c1ccc(-c2cccnc2)nn1CCNS(=O)(=O)c1ccc(Cl)s1	/	/	/	/	.
CCOc1cc(CNCc2ccncc2)cc(Br)c1OCc1ccc(F)cc1	94	.	.	.	.
CN(C)c1ccc(Sc2nnc(NC(=O)Nc3ccc(Cl)cc3Cl)s2)cc1	.	.	.	.	.
CCCC(=O)NC(C)c1nc(-c2ccc(C)cc2)no1 (stereo unspecified)	.	.	.	.	.
CC1N=C(c2ccccc2Cl)c2cc(Br)ccc2NC1=O (stereo unspecified)	.	.	.	.	.
Cc1cc(C)c2nc(N(CCCN(C)C)C(=O)c3ccc4c(c3)OCCO4)sc2c1	.	.	.	.	.
SMILES	Sa ugtP lethal	Sa RN4220 lethal	MazF activator	BJeLR lethal	PriA SSB inh
O=C(CS(=O)(=O)c1ccc(F)cc1)NCCS(=O)(=O)c1ccccc1	.	.	.	.	58.1
O=C(CSc1ncn[nH]1)c1ccc2c(c1)OCO2	.	.	.	.	.
COc1ccc(C(=O)CC(=O)C(=O)Nc2ccc(C)cc2Cl)cc1	.	.	.	.	.
CCOc1ccc(-c2cc(C)[n+](CCc3ccc(OC)c(OC)c3)c(-c3ccc(OCC)cc3)c2)cc1	100	100	.	.	.
CCCC(CN1CCCC1CN1C(N)=NCC1Cc1ccccc1)N1CC(C(C)CC)N(CCc2ccc(Cl)c(Cl)c2)C1=N (stereo unspecified)	100	101	/	/	/
c1ccc(-c2csc3nnc(SCc4ccc5c(c4)OCCO5)n23)cc1	.	.	.	.	40!
CCOc1ccc(N2C(=O)Nc3ccccc3C2(O)C(=O)NCc2ccc(C)cc2)cc1 (stereo unspecified)	+	.	.	.	.
Cc1ccc(-c2ccccc2NC(=O)CS(=O)CC(=O)Nc2ccc(C)c(Cl)c2)o1 (stereo unspecified)	/	/	385	.	.
Cc1ccccc1-n1c(SCc2c(C)noc2C)nnc1-c1cccnc1	.	.	70	.	.
CC(C)S(=O)(=O)c1ccc(C(=O)Nc2nc(-c3ccccn3)cs2)cc1	/	/	/	/	106
COc1ccccc1OCC#CCNC(=O)C(c1ccccc1)c1ccccc1	/	/	/	/	.
O=C(Nc1cccc(Cl)c1N1CCCC1)c1ccc(Br)o1	.	.	.	.	.
CCCOc1ccc(Cc2c(Cl)nc(SC)nc2N(C)C)cc1	87.3	.	.	.	.
C=CCSc1ncc(-c2ccc(OC)cc2)n1-c1cccc(Cl)c1	/	/	/	/	32
Cc1ccc(-c2nn3c(C)nnc3s2)cc1NC(=O)COc1ccc(Cl)cc1	.	.	.	.	.
